Source: PubChem BioAssay (several laboratories)
TIM10 inh: growth inhibitors of isogenic TIM10 control yeast, primary screen, counter-screen for tim10-1 yeast inhibitor project, luminescence, uHTS; inhibition, % at 10 µM; S. cerevisiae TIM10 strain growth, BacTiter-Glo luminescence, 24 h; hit rate 1.4% among 330,000;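 active means inhibition of 40% or more at the single tested concentration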;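 further: wild-type TIM10 isogenic control strain grown at permissive 25 °C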
tim23-1 inh: growth inhibitors of tim23-1 mutant yeast, primary screen, luminescence, uHTS | S. cerevisiae tim23-1 growth, BacTiter-Glo luminescence, 24 h | inhibition, % at 20 µM | hit rate 1.3% among 330,000;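 active means growth inhibition of the mutant yeast at or above 50%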;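 further: temperature-sensitive mutant grown at 25 °C; plate controls were DMSO-treated mutant yeast for no effect and medium wells lacking yeast for full effect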
SKKanGAS inh: S. pyogenes SKKanGAS growth inhibitors in kanamycin, primary screen, streptokinase expression inhibitor project, SKKanGAS strain, BacTiter-Glo luminescence | hit rate 1.3% among 300,000 | 6 h | inhibition, % at 7.5 µM | AID 1662, 2009;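 active means mean replicate score, as percent of positive control median, at least 50; inconclusive means mean below 50 but one replicate at or above 50; inactive means mean and every replicate below 50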;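 further: strain carries kanamycin resistance gene driven by streptokinase promoter and grows in 40 µg/ml kanamycin; loss of luminescence reflects streptokinase promoter inhibition or plain growth inhibition; 0% = median of DMSO wells and 100% = positive control at its reference dose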
tim10-1 inh: growth inhibitors of tim10-1 mutant yeast, primary screen, luminescence, uHTS | AID 463190, 2010 | hit rate 2.2% among 330,000 | S. cerevisiae tim10-1 ts strain growth, BacTiter-Glo, 24 h | inhibition, % at 20 µM;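 active means inhibition of at least 40%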;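 further: mutant grown at 25 °C; 0% = DMSO wells with yeast and 100% = wells holding no yeast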
PfHsp90 set2: growth inhibition of PfHsp90-expressing yeast, primary screen, antimalarial PfHsp90 inhibitor project, S. cerevisiae, BacTiter-Glo luminescence, single point, set 2. inhibition, % at 9.4 µM. hit rate 0.32% among 310,000. BacTiter-Glo ATP, 48 h; yeast lacking PDR1 and PDR3 efflux regulators;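 active means every replicate shows inhibition above about 80%, whatever the replicate mean, limit read from the data; inconclusive means mean inhibition reaches the set limit but some replicate falls short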;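 further: 0% = DMSO neutral controls and 100% = 20 µM radicicol positive controls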
NALP3 yeast inh: NALP3 inflammasome inhibitors in reconstituted yeast, primary screen, luminescence, uHTS. inhibition, % at 10 µM. hit rate 0.39% among 330,000. Yeast reconstituted NLRP3/ASC/caspase-1, beta-gal luminescence, 24 h;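 active means inhibition of 50% or more; inactive means inhibition below 50%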;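 further: plate controls were induced DMSO wells for no effect and uninduced yeast grown without galactose for full effect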
tim10-1 conf: growth inhibitors of tim10-1 mutant yeast, confirmation, single concentration, luminescence, S. cerevisiae; shares compounds with tim10-1 inh; S. cerevisiae tim10-1 ts strain growth, BacTiter-Glo, 24 h; inhibition, % at 20 µM; hit rate 56% among 7,400; AID 463213, 2010;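 active means inhibition of yeast growth at or above a set limit in either of two repeat tests at 20 µM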;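 further: tim10-1 mutant grown at permissive 25 °C to find synthetic lethal compounds; 0% = DMSO yeast wells and 100% = medium wells without yeast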
TIM10 conf: growth inhibitors of wild-type TIM10 yeast, confirmation, counter-screen for tim10-1 synthetic lethality project, single concentration, luminescence, S. cerevisiae | hit rate 63% among 4,600 | S. cerevisiae tim10 strain growth, BacTiter-Glo luminescence, 24 h | shares compounds with TIM10 inh | inhibition, % at 10 µM;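 active means inhibition of yeast growth at or above a set limit in either of two replicates at 10 µM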;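 further: this counterscreen used the strain with wild-type TIM10; 0% = yeast with DMSO and 100% = medium wells lacking yeast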
Active calls of the source: *; ? = inconclusive; . = not tested or not shown. A selection: hits, their analogues and other compounds. The true share with any hit is near 4.5%.

SMILES	TIM10 inh	tim23-1 inh	SKKanGAS inh	tim10-1 inh	PfHsp90 set2	NALP3 yeast inh	tim10-1 conf	TIM10 conf
COc1ccc(-n2cc(CN(C)C(C)c3ccncn3)c(-c3cccc(F)c3)n2)cc1 (centres undefined)	16	20	-7	-14	.	14	.	.
CCN1CCN(C(CNS(=O)(=O)c2ccc(C)cc2)c2ccccc2)CC1 (centres undefined)	4	-18	5	-10	11	7	.	.
CCN1C(=O)/C(=C\c2nc3ccccc3c(=O)n2-c2ccccc2)c2ccccc21	43*	50	6	42*	5	40	33*	18
CC1CCC2C(=O)N(c3ccccc3OC(=O)c3ccccc3)C(=O)C2C1 (centres undefined)	10	35	2	28	.	-10	.	.
CN1C=CC=C/C1=C1\SC(=S)N(N)C1=O	-9	7	-3	24	-2	-7	.	.
CCN(CC)P(=O)(c1ccccc1)c1c(C)nc2ccccn12 (centres undefined)	3	3	0	1	-20	10	.	.
CCCCCC(=O)NC(=S)Nc1cccc(C(C)=O)c1	43*	42	-7	40	7	4	29	25
Oc1ccc(C=NNc2nc3ccccc3s2)c(O)c1	.	.	.	.	-15	.	.	.
CC(/C=N/n1c(C2CCCCC2)n[nH]c1=S)=C\c1ccccc1	49*	38	46	48*	-29	22	19	31*
O=C(NCCC1=CCCCC1)c1cccc(S(=O)(=O)N2CCCCC2)c1	18	28	-11	29	.	16	.	.
COc1ccc(/C=N\NC(=O)c2ccccc2F)cc1COc1ccc(F)cc1F	10	44	4	18	-19	23	.	.
CCN(c1ccccc1)S(=O)(=O)c1ccc(C(=O)N(CCCN(C)C)c2nc3cc4c(cc3s2)OCO4)cc1	52*	44	2	64*	-15	26	60*	46*
CCOC(=O)c1c(C)[nH]c(C)c1C(=O)COC(=O)c1cccnc1SC	7	23	.	19	-5	18	.	.
COc1cc(/C=C2/N=C(C3CCCCC3)OC2=O)cc(OC)c1OC	44*	39	1	43*	-26	15	33*	29
Cc1nn(C)cc1S(=O)(=O)N1CCN(c2ccccc2)CC1	0	2	6	-4	7	21	.	.
COc1ccc(C(=O)N2CCN(C)C(=O)[C@@H]2C)cc1OC1CCN(C(C)=O)CC1	3	13	-1	-1	5	12	.	.
Cc1ccc2oc(C(=O)NCc3ccc4c(c3)OCO4)c(C)c2c1	6	31	-4	31	-11	23	.	.
COc1ccc(OCc2cc(C(=O)N3CCCC(O)C3)no2)c2ccccc12 (centres undefined)	-6	3	2	3	-8	29	.	.
Nc1c(C(=O)c2ccccc2)oc2ccc(Br)cc12	52*	29	-8	45*	-35	14	18	33*
O=C(c1ccc2[nH]c3c(c2c1)CCCC3)N1CCN(c2ccc(F)cc2)CC1	42*	46	19	41*	-45	8	15	-6
Cc1onc(-c2ccccc2)c1C(=O)O/N=C(\N)c1ccc([N+](=O)[O-])o1	51*	34	7	50*	-2	24	29	48*
C(#Cc1c(-c2ccsc2)sc2ccccc12)c1ccsc1	20	36	.	23	1	8	.	.
Cc1cc(N/N=C/c2ccccc2O)nc(-c2ccccc2O)n1	41*	32	60*	50*	-45	22	32*	4
CN1CCN(/N=C/c2c3ccccc3c(Cl)c3ccccc23)CC1	47*	39	6	47*	.	-18	52*	46*
O=[N+]([O-])c1ccc(S(=O)(=O)c2cccc(C(F)(F)F)c2)nc1	75*	46	6	75*	81*	-12	74*	66*
SMILES	TIM10 inh	tim23-1 inh	SKKanGAS inh	tim10-1 inh	PfHsp90 set2	NALP3 yeast inh	tim10-1 conf	TIM10 conf
COc1ccc(Cl)cc1C(=O)Nc1ccncc1	4	22	-7	7	-6	29	.	.
COc1cc(/C=N/NC(=S)NCCc2ccccc2)cc(OC)c1OC	.	.	-10	.	-24	.	.	.
Cc1cc(C)n2nc(-c3cccc(Br)c3)cc2n1	3	32	-4	28	-2	49	.	.
CCC(C)Sc1cccc(-c2nc3ccc(Cl)cn3c2NCc2ccccc2)c1 (centres undefined)	9	20	37	22	3	26	.	.
O=C(NC1CCCC1)c1cc(COc2ccc3ncccc3c2)on1	-7	-1	-11	-13	-10	13	.	.
CC(C)c1ccc(/C=C(\c2nc3ccccc3[nH]2)S(=O)(=O)c2ccccc2)cc1	46*	45	6	54*	-9	16	47*	37*
CC(C)(C)n1[nH]c2c3c(ccc2c1=O)C(=O)c1ccccc1C3=O	65*	28	26	45*	.	21	40*	57*
O=C(NCc1ccccc1)C1CCCN1C(=O)Nc1ccccc1[N+](=O)[O-] (centres undefined)	1	-2	2	-1	-25	8	.	.
CCCc1cc(NCc2ccccn2)n2nc(C)c(-c3ccccc3)c2n1	47*	45	94*	43*	107*	26	58*	76*
CCOC(=O)c1ccc(NS(=O)(=O)c2ccc(SC)cc2)cc1	40*	43	17	41*	-22	25	38*	11
FC(F)Sc1ccc(NC(=S)NC2CCCC2)cc1	59*	36	6	53*	-16	10	41*	27
CCOC(=O)C1CCCN(C(=O)c2ccc(-c3ccc([N+](=O)[O-])cc3)o2)C1 (centres undefined)	46*	46	-8	58*	14	9	66*	58*
CCCCNC(=S)N/N=C/c1ccc(C)s1	58*	38	25	57*	-13	8	42*	54*
